Compounds with a hit are over-represented: about 6.2% of the library has one in this group of screens.
KB-V1 MDR tox: qHTS assay for MDR1-selective chemotherapeutics: Primary screen using the drug-selected MDR subline cells KB-V1. KB-V1 MDR cells viability, CellTiter-Glo, 72 h. Potency, µM (titrated, usually from 46.1 µM), usual class: cytotoxic. 3.4% of 400,000 active; also: % is scaled to controls: 0 for no effect and ±100 for the full control effect; nearly all actives have a fitted effect of over 60% in size
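Cells of the MDR subline KB-V1 are plated, dosed with compound at multiple concentrations, and incubated 72 h at 37 degrees C; CellTiter-Glo is then added and luminescence read after 10 min.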
ATXN viability: Viability Counterscreen for Primary qHTS for Inhibitors of ATXN expression; S2 cells (HEK-293 line with an ATXN2-luciferase reporter) viability, CellTiter-Fluor protease fluorescence, 24 h; Potency, µM (doses to about 56.7 µM), usual class: cytotoxic; 0.49% of 400,000 active; also: nearly all actives have a fitted effect of over 40% in size
HT1080NT lethal: qHTS for induction of synthetic lethality in tumor cells producing 2HG: qHTS for the HT-1080-NT fibrosarcoma cell line; Potency, µM (highest dose often 46.1 µM), for the others: at the highest dose activity, negative = less viability, most hits filed as cytotoxic; 1.6% of 360,000 active; HT-1080-NT fibrosarcoma viability, CellTiter-Glo ATP luminescence, 48 h;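 also: NT is the 2HG producing partner of a matched IDH1 knockdown line; 0% = DMSO-treated cells and -100% = media-only wells without cells; nearly all actives have a fitted effect of over 55% in size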
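Fibrosarcoma NT cells, 750 per well in 5% FBS RPMI, were exposed to compound for 48 hours. Viability: CellTiter-Glo luminescence.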
HT1080 IDH1KD tx: qHTS for induction of synthetic lethality in tumor cells producing 2HG: qHTS for the HT-1080-IDH1KD cell line; HT-1080 IDH1 knockdown viability, ATP luminescence, 48 h; AID 686971, 2013; Potency, µM (top dose mostly 46.1 µM), for the others: at the highest dose activity, negative = toxicity, hits mostly cytotoxic; 2% of 360,000 active;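 also: 0% = DMSO wells and -100% = cell-free medium wells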
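CellTiter-Glo luminescence after 48 h compound exposure at 37 degrees C of IDH1-knockdown HT-1080 cells in 5% FBS RPMI. %Activity scaled between DMSO wells and cell-free media wells, with curves fitted and assigned curve classes.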
KB-3-1 cytotox: qHTS assay for MDR1-selective chemotherapeutics: Primary screen using the parental adenocarcinoma cell KB-3-1; KB-3-1 viability, CellTiter-Glo ATP luminescence, 72 h; Potency, µM (top dose mostly 46.1 µM), usual class: cytotoxic; 1.4% of 400,000 active; AID 1347075, 2019; also: % is scaled to controls: 0 for no effect and ±100 for the full control effect; nearly all actives have a fitted effect of over 60% in size
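Here the drug-naive KB-3-1 line serves as comparator for MDR sub-line selectivity; cells received compound titrations, 72 h at 37 °C, then CellTiter-Glo readout.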
ATXN2 expr inh: Primary qHTS for Inhibitors of ATXN expression. HEK-293 ATXN2-luciferase reporter, luminescence, 24 h. Potency, µM (highest dose often 57 µM), inactives show top-dose activity change, negative = inhibition, hits mostly inhibitors. 0.72% of 360,000 active; also: % is scaled to controls: 0 for no effect and ±100 for the full control effect; nearly all actives have a fitted effect of over 55% in size
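qHTS (up to 57 uM final) was run with 24 h compound exposure of reporter cells at 37 °C. Each well was multiplexed: SteadyGlo luminescence measured ATXN2-luciferase expression after a fluorogenic Gly-Phe-AFC viability readout (25 uM final).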
* hit, by the source's call; i = inactive; ? = inconclusive; . = not tested or not shown; [ ] = remark or other dose. Calls follow the shape of the dose curve; as a rule, active = well fitted curve in the direction sought with a large enough effect; inconclusive = small, poorly fitted or top-dose-only effect, or another doubt; inactive = no such curve, though single readings can be large; an effect the other way counts as inactive or inconclusive. Potency is read from the fitted curve at half-maximal effect.

SMILES | KB-V1 MDR tox | ATXN viability | HT1080NT lethal | HT1080 IDH1KD tx | KB-3-1 cytotox | ATXN2 expr inh
NS(=O)(=O)c1ccc(Oc2ccc(S(N)(=O)=O)cc2)cc1 | i | i | 5.6% | 1.1% | i | 11.0%
COc1cccc(-c2sc3ccccc3c2-c2ccc(OCCN(C)C)cc2)c1 | ? | . | ? | 16.4µM* | ? | 22.4µM*
c1ccc(CCNc2c3c(nc4ncnn24)CCC3)cc1 | 11.6µM* | i | 2.1% | -6.0% | i | -6.1%
Cc1ccc(NC(=O)CSc2nc3ccccc3c(=O)n2CCCN2CCCCC2)cc1Cl | ? | ? | 23.1µM* | ? | i | ?
CC(=Nc1ccccc1)C1=C(O)CC(C)(C)CC1=O | i | i | 3.8% | 26.7% | i | -1.5%[11.3 µM]
CC(C)C(NC(=O)c1ccccn1)c1nnc2n1CCN(Cc1ccc3ccccc3c1)CC2 (stereo not drawn) | . | i | . | . | . | .
Cc1c(NC(=O)Cc2ccc(Cl)cc2)cccc1-c1nc2cccnc2s1 | i | i | . | . | i | -6.8%
CC(C)(C)c1nnc(NS(=O)(=O)c2ccccc2)s1 | . | i | . | . | . | 2.3%
CC1=CC(C)(C)N2C(=O)C3(C(C#N)=C(N)Oc4cc(O)ccc43)c3c(C)c(C)cc1c32 (stereo not drawn) | ? | 12.6µM* | ? | ? | ? | ?
CC(=O)/C(C#N)=C1\NC(=O)C(Cc2cc(Cl)ccc2Cl)S1 (stereo not drawn) | 6.51µM* | ? | 23.1µM* | ? | 14.6µM* | .
Cc1cc(N)n2ncc(-c3ccc(Cl)cc3)c2n1 | ? | i | ? | ? | 18.4µM* | 73.8%
COc1ccc(C(CNC(=O)C(CCSC)NC(=O)c2ccccc2Cl)N2CCCCC2)cc1 (stereo not drawn) | 23.1µM* | i | -2.6% | -2.3% | i | -9.5%
O=C(c1cccc(F)c1)N1CCN(c2cc(N3CCCCC3)c(F)cc2[N+](=O)[O-])CC1 | 18.4µM* | i | 0.0%[9.24 µM] | 2.4% | ? | -9.4%
CCOc1ccc(NC(=O)COc2cccc3cccnc23)cc1S(=O)(=O)N1CCCC1 | 20.6µM* | i | -14.4% | ? | ? | .
CC(=NNC(=O)c1ccc(NS(=O)(=O)c2cccs2)cc1)c1ccc(OCC(N)=O)cc1 | ? | i | 9.4% | 5.4% | i | -19.9%
O=C(COc1ccc(Br)cc1)Nc1ccc(C(=O)OC2CCCCC2)cc1 | i | i | . | . | i | 1.0%
O=C(NCc1ccc(OC(F)(F)F)cc1)c1cc(-c2ccccc2)nn1CC1CC(c2cccnc2)=NO1 (stereo not drawn) | 20.6µM* | i | -2.2% | -1.0% | i | -16.8%
Cn1c(/C=N/NC(=O)c2ccccc2)nc2ccccc21 | ? | i | 10µM* | ? | i | -28.8%
COc1ccccc1Cc1c(C2CCCCC2)nc2ccc(Cl)cn12 | i | ? | ? | ? | ? | ?
Cc1cccc(-c2nc3cc(NC(=O)C4CCCO4)ccc3o2)c1 (stereo not drawn) | 13µM* | i | -14.5% | -2.7% | i | -17.4%
COc1ccccc1Nc1nnc(SCC(=O)Nc2nc(-c3ccc(F)cc3)cs2)s1 | i | ? | 23.1µM* | ? | i | .
Nc1c(Cl)cc(C2=NCCn3nc4ccccc4c32)cc1Cl | 20.6µM* | i | -11.3% | -6.6% | 6.51µM* | -7.9%
CC(=O)/C(C#N)=C1\NC(=O)C(Cc2ccc(C)c(C)c2)S1 (stereo not drawn) | 5.8µM* | i | -17.9% | ? | 14.6µM* | 23.8%
O=Cc1ccccc1Oc1ccccc1 | ? | i | -0.1% | -0.4% | i | -4.4%
COC(=O)c1nnn(-c2nonc2N)c1CN1CCCC1 | i | i | 19.5% | 0.0% | i | 6.8%
SMILES | KB-V1 MDR tox | ATXN viability | HT1080NT lethal | HT1080 IDH1KD tx | KB-3-1 cytotox | ATXN2 expr inh
Fc1ccccc1-c1nc(N2CCN(c3cccc(Cl)c3)CC2)c2ccccc2n1 | i | i | . | . | ? | -10.8%
CC(=O)Nc1cccc(-c2ccnc3c2CC(C(=O)NCC2CCOCC2)O3)c1 (stereo not drawn) | i | i | ? | ? | ? | 9.6%
Cc1c(NC(=O)c2ccc(COc3ccc4ccccc4c3)o2)c(=O)n(-c2ccccc2)n1C | 7.31µM* | i | 0.1% | 1.7% | 20.6µM* | 1.6%
O=C(CN1c2ccccc2Sc2ccccc21)NNC(=O)Nc1cccc(Cl)c1 | i | ? | 18.4µM* | 11.6µM* | ? | -25.7%
COc1ccc(C)cc1-n1nnc(S(=O)(=O)c2ccc(C)cc2)c1C | i | i | . | . | i | -8.8%
Cc1cccc(/C=N\Nc2cn[nH]c(=O)c2Cl)c1 | 4.11µM* | i | -9.7% | ? | i | 111.7%
Cc1cc(C)c2c(C)c(C(=O)Nc3c(C)n(C)n(-c4ccccc4)c3=O)oc2c1 | 8.2µM* | ? | -0.7% | -15.2% | i | ?
Cc1ccc(S(=O)(=O)N2CCN(C(=O)c3cc(C4CC4)nc4c3cnn4C(C)C)CC2)cc1 | i | . | -3.7% | 0.0% | ? | .
Cc1ccc(N2C(=O)CCSC23C(=O)N(Cc2ccccc2)c2ccccc23)cc1 (stereo not drawn) | ? | . | . | . | i | .
CC(C(=O)Nc1ccccc1)C(=O)Nc1ccccc1 | i | i | -19.6% | -2.4% | i | -2.6%
Cc1cc(Oc2ccc(Br)cc2)nc(SCC(=O)c2ccccc2)n1 | ? | i | -0.7% | -5.5% | i | -22.8%
CCOC(=O)C(C)(C)N(Cc1cccc(C)c1)S(=O)(=O)c1ccc(Cl)c([N+](=O)[O-])c1 | i | . | -10.5% | ? | 20.6µM* | ?

Screening data from PubChem.
